Most compounds without a hit are left out; they make up all but 1.2% or so of the library.
RGS7-Gao reg: modulates binding of RGS7 to human Galphao; 0.35% of 220,000 active; P09471; Multiplexed bead flow cytometry; actives lie on both sides; AID 1439; binding response (% of control), % at 10 µM; in the data active means binding response below about 49% or above about 150%; inconclusive means no clear call, values can overlap the other calls; inactive means in between;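 further: fluorescent Galphao held in activated GDP-AlF4 state binding bead-coupled RGS7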
Target sequence (P09471 whole entry, looked up): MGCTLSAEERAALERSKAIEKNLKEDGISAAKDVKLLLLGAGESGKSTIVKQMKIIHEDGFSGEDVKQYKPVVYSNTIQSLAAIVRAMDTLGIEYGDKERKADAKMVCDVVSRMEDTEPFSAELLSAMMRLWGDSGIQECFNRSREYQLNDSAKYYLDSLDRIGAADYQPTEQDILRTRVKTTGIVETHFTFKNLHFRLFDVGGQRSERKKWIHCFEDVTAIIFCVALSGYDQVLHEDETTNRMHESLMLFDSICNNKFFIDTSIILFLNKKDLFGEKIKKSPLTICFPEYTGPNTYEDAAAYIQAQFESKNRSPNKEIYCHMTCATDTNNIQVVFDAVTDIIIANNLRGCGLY
GSH bead fluor: GSH bead compound fluorescence profile. 0.25% of 190,000 active. AID 1776. fluorescence (KMESF) at 10 µM. GSH beads flow cytometry, compound fluorescence 488/530 nm; stronger effect = higher value; in the data active means fluorescence above about 89;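 further: glutathione beads carrying GST-tagged Bcl family fusion proteins plus one bare bead set; values are compound well signal with DMSO vehicle wells as background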
RGS4-Gao reg: modulates binding of RGS4 to human Galphao; 0.33% of 220,000 active; P09471; Multiplexed bead flow cytometry; actives lie on both sides; binding response (% of control), % at 10 µM; in the data active means binding response below about 49% or above about 150%; inactive means in between;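 further: fluorescent Galphao activated with aluminum fluoride binding bead-coupled RGS4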
RGS16-Gao: regulators of human RGS16-Galphao interaction. binding response (% of control), % at 10 µM. AID 1441. 0.38% of 220,000 active. bead-based flow cytometry RGS16-Galphao binding, fluorescence; actives lie on both sides; call rule not given here;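 further: Galphao activated by GDP with aluminum fluoride before binding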
Avidin fluor: avidin bead compound fluorescence profile | fluorescence (KMESF) at 10 µM | Avidin beads, compound fluorescence 488/530 nm, flow cytometry; stronger effect = higher value | 0.38% of 220,000 active; in the data active means fluorescence above about 47
RGS8-Gao: regulators of human RGS8-Galphao interaction; response (percent of control binding), % at 10 µM; AID 1423; P09471; 0.34% of 220,000 active; multiplexed bead flow cytometry, RGS8-Galphao binding; actives lie on both sides; in the data active means response below about 60% or above about 140%; inactive means in between;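 further: Galphao activated as the GDP aluminium fluoride complex binding bead-coupled RGS8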
* marks the source's active call; other numbers are inactive results; ? = inconclusive; . = no result shown; ! = a repeat was not active.

SMILES	RGS7-Gao reg	GSH bead fluor	RGS4-Gao reg	RGS16-Gao	Avidin fluor	RGS8-Gao
CCc1cccc(C)c1NC(=O)C1CCCO1 (configuration not stated)	112	251*	114	65	5	105
Cc1ccc(C(O)P(=O)(OC2CCCCC2)OC2CCCCC2)cc1 (configuration not stated)	108	38	94	129	56*	104
O=C(Nc1ccccc1)Nc1ccccn1	?	32	103	104	68*!	97
Cc1ccc(CC23CN4CCN(CC(C4)C2O)C3)c(C)c1 (configuration not stated)	121	22	103	101	69*	97
COc1ccc(-c2cc(C(=O)Nc3c(C)nn(Cc4ccc(Cl)cc4)c3C)no2)cc1	135	49	146	165	50*	111
Cc1ccc(-n2c(SCC(=O)Nc3nccs3)nc3c(c2=O)SCC3)cc1	97	40	97	100	12	101
Cc1ccc(C(=O)Nc2nc3n(n2)C(c2ccccc2)CC(=O)N3)cc1 (configuration not stated)	?	.	104	100	8	103
O=C(Nc1ccccn1)C(=O)N1CCCCC1	94	96*	89	59	5	87
c1ccc2c3c([nH]c2c1)-c1[nH]ncc1CC3	96	265*	97	102	7	99
O=C(c1cccs1)N1CCN(CCCc2ccccc2)CC1	100	263*	101	108	7	101
COc1ccccc1NC(=O)Nn1cnnc1	91	242*	93	73	4	95
COc1ccc(S(=O)(=O)N2CCCCCC2)cc1NC(=O)Cc1ccccc1	106	8	98	102	48*	97
CC1(C)Oc2ccc3ccc(=O)oc3c2-c2cnoc21	149	17	109	105	56*	100
O=C(Oc1ccccc1)c1cccnc1Oc1ccccc1	?	.	101	99	4	102
CC(=O)Nc1ccc(NC(=S)Nc2ccc(F)cc2)cc1	?	10	98	102	8	102
CCOc1ccc(CC(=O)NNC(=O)/C=C/C(=O)O)cc1	?	.	102	98	6	96
O=C(NCCc1c[nH]c2ccccc12)c1ccc(-n2cnnn2)cc1	133	26	147	169	67*	106
O=[N+]([O-])c1cccc(S(=O)(=O)[N-]c2nc3ccccc3nc2-n2cc[n+](Cc3ccccc3)c2)c1	?	.	98	100	19	98
CCN(CC)S(=O)(=O)c1cccc(NC(=O)COC(=O)c2cc(=O)c3ccccc3o2)c1	97	9	103	102	8	107
COc1ccccc1NC(=O)CCN1CCN(Cc2ccccc2)CC1	100	14	102	102	7	103
Cc1ccc(C2NCCS2)cc1 (configuration not stated)	105	9	104	98	4	74
COc1ccc(-c2cc(C#N)nc(N3CCNCC3)n2)cc1	146	15	136	122	49*	128
COCCNC(=S)NC(=O)CC12CC3CC(CC(C3)C1)C2	116	23	121	123	9	120
O=C(O)C(Cc1c[nH]c2ccccc12)N1C(=O)C2C3c4ccccc4C(c4ccccc43)C2C1=O (configuration not stated)	108	12	106	111	21	104
COc1ccc(/C(N)=N/OC(=O)c2ccc3c(c2)OCO3)cc1	133	10	111	105	48*	103
SMILES	RGS7-Gao reg	GSH bead fluor	RGS4-Gao reg	RGS16-Gao	Avidin fluor	RGS8-Gao
O=C(/C=C/c1ccc([N+](=O)[O-])cc1)NCCSc1ccccc1	107	38	106	94	7	104
Cc1nn(C(=O)c2cccs2)c(C)c1CN1C(=O)c2ccccc2C1=O	96	40	104	101	7	102
COc1ccc2c(=O)c3c(=O)n(Cc4ccco4)c(-c4ccc(C)cc4)nc3oc2c1	89	26	86	89	11	88
COc1ccc(CC(=O)N2CCCc3ccccc32)cc1OC	101	34	100	85	10	96
CC(=O)OCc1cc(-c2nc3ccccc3[nH]c2=O)nn1-c1ccc(Cl)cc1	?	.	102	101	6	103
O=C(CN1C(=O)NC2(CCCCCC2)C1=O)N1CCN(S(=O)(=O)c2ccc(Cl)cc2)CC1	107	22	99	91	49*	94
Cc1ccsc1C1C2=C(CCCC2=O)Nc2ncnn21 (configuration not stated)	99	25	99	102	14	102
Cn1c(N)c(C(=O)CSc2nc3ccccc3c(=O)n2Cc2ccccc2)c(=O)n(C)c1=O	?	.	145	139	49*	101
Cc1ccc(-c2nc3sc4c(c3c(=O)n2N)CC(C)(C)OC4)cc1	103	25	100	106	55*	100
O=C(NC1CCCc2ccccc21)c1cccnc1 (configuration not stated)	103	256*	102	106	7	101
CCOC(=O)c1c(-c2cccc3ccccc23)csc1NC(=O)C1C2CCC(O2)C1C(=O)O (configuration not stated)	97	18	98	99	15	99
OC(CNCc1ccco1)COc1ccccc1 (configuration not stated)	99	45	97	95	6	99
CS(=O)(=O)N(CC(=O)Nc1ccc2c(c1)OCCO2)Cc1ccccc1	98	55	101	98	7	101
Cc1nn(C(C)C(=O)O)c(=O)c2ccccc12 (configuration not stated)	95	8	94	67	5	90
Cc1ccc(C)n1-c1ccc(C(=O)N/N=C/c2ccncc2)cc1	?	10	101	102	7	100
O=C(NNc1cc(C(F)(F)F)nc2ccccc12)Nc1cccc(Cl)c1	?	.	101	101	6	101
C/C(=N\NC(=O)c1ccc(COc2ccccc2)cc1)c1ccncc1	98	21	103	100	6	101
COC(=O)C(C(=O)OC)c1ccccc1[N+](=O)[O-]	100	272*	102	102	7	100

Bioassay records as filed in PubChem BioAssay.
